Measured values as given in PubChem BioAssay.
Activity calls are given as the source filed them. How the calls were made is not given here.

Target: L-lactate dehydrogenase (Plasmodium falciparum (isolate CDC / Honduras)) (UniProt Q27743)
Experiment: PfLDH activity inhibition – cell lysate, 3D7 strain, counter-screen for P. falciparum growth inhibition project (AID 2304);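 further: 0% = vehicle and 100% = reference inhibitor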
Conditions: P. falciparum 3D7 crude extract, LDH APAD/NBT absorbance; at 2 µM; hits give high values

L-lactate dehydrogenase (Plasmodium falciparum (isolate CDC / Honduras)), sequence (Q27743 whole entry, looked up): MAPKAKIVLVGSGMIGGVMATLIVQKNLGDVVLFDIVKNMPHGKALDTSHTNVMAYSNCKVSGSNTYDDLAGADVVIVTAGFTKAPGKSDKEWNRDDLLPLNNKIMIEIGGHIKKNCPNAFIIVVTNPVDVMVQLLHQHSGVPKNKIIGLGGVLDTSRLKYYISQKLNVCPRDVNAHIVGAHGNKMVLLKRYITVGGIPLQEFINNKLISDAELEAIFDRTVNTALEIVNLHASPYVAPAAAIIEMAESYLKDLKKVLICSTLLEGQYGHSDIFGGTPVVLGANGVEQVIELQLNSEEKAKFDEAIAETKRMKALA

Row | Compound | inhibition
1 | CCCN(CCC)CC(O)COc1ccccc1C(=O)Nc1ccccc1 (stereo unspecified) | -2% (inactive)
2 | CCC(CC)CN1C(=O)C(c2ccccc2)(c2ccccc2)N=C1N | -3% (inactive)
3 | Fc1ccc2nc(-c3ccc(-c4ccc(CN5CCN(c6cnccn6)CC5)cc4)s3)[nH]c2c1 | 5% (inactive)
4 | Cc1[nH]c(C)c(-c2ccc(Cl)cc2Cl)c(=O)c1Br | -4% (inactive)
5 | CCCCCCCC1CC(CC(=O)Nc2ccnc3ccc(OC)cc23)CN1 (stereo unspecified) | -2% (inactive)
6 | CN1CCCN(Cc2ccc(-c3cccc(NC(=O)c4cccc(F)c4)c3)cc2)CC1 | -3% (inactive)
7 | COc1ccc2c(=O)c(I)c(C)[nH]c2c1 | 4% (inactive)
8 | CCN(CCCN1CCCCC1)c1cc(C)nc(Nc2ccc(Oc3ccccc3)cc2)n1 | -3% (inactive)
9 | O=C(NC1CCCC1)c1ccc(N2CCC(NCc3cc4cc(Cl)ccc4[nH]3)CC2)cc1 | -2% (inactive)
10 | Nc1ccc(Oc2ccc(Cc3cnc(N)nc3N)cc2)cc1 | -3% (inactive)
11 | COc1ccc(CCn2c(=N)c(C(=O)NCc3cccnc3)cc3c(=O)n4ccccc4nc32)cc1 | -2% (inactive)
12 | Cc1noc(C)c1-c1cccc(CNCc2cccc(-c3ccc(-c4nc5c(C)cccc5[nH]4)cc3)c2)c1 | 6% (inactive)
13 | Cc1sc2ncnc(Sc3nc4ccccc4[nH]3)c2c1C | 1% (inactive)
14 | Fc1cccc(COc2ccc(Nc3ncnc4sc(C#C[C@H]5CCCN5)cc34)cc2F)c1 | 5% (inactive)
15 | COc1cc2c(cc1OC)CN(CCCCNC(=O)c1ccc(NC(=O)c3cc(Cl)cc(Cl)c3)cc1)CC2 | -6% (inactive)
16 | COc1ccc(NC(=O)[C@H](CC(C)C)Nc2ccnc(Nc3ccccc3)n2)cc1 | 3% (inactive)
17 | c1ccc(Oc2ccc(Nc3nncc4ccccc34)cc2)cc1 | 1% (inactive)
18 | O=C(Nc1ccc2ccccc2c1)c1ccc(CN2CCC(Cc3ccccc3)CC2)cc1 | -8% (inactive)
19 | Cc1ccc2[nH]c(-c3ccc(/C=C/C(=O)NC4CCN(Cc5ccccc5)CC4)cc3)nc2c1C | 4% (inactive)
20 | Cc1cc(C(=O)Nc2ccc(OCc3ccccc3)cc2)on1 | 1% (inactive)
21 | CCN(CC)CCNc1ccc(Nc2ccnc3cc4ccccc4cc23)cc1 | -8% (inactive)
22 | O=C(NCCCCCN1CCCN(C(=O)Nc2ccc(F)c(C(F)(F)F)c2)CC1)[C@@H]1C[C@H]1c1ccc(Cl)c(Cl)c1 | 2% (inactive)
23 | Cc1cc(NN=Cc2ccccc2[N+](=O)[O-])c2ccccc2n1 | -2% (inactive)
24 | COc1cccc(CCc2cccc(CNC(C)=O)c2)c1 | -2% (inactive)
25 | CC(C)[C@H]1CC[C@H](C)C[C@@H]1OC(=O)N[C@@H](Cc1ccc(O)cc1)C(=O)NC1CCN(Cc2ccc(OCCCN(C)C)cc2)C1 (stereo partly specified) | 4% (inactive)
26 | CCNc1cc(C(=O)N[C@@H](Cc2ccccc2)[C@H](O)CNC(C)(C)Cc2cccc(OC)c2)cc(N2CCCC2=O)c1 | -8% (inactive)

System: not listed separately
Experiment: inhibition of 3D7 malaria parasite growth – strain 3D7 (AID 2306);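 further: 0% = DMSO wells and 100% = chloroquine plus artemisinin control wells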
Conditions: P. falciparum 3D7 erythrocytic growth, LDH absorbance, 72 h; at 2 µM; hits give high values

Row | Compound | growth inhibition
27 | CCC(Nc1noc(-c2c(-c3ccccc3)noc2C)n1)c1ccccc1 (stereo unspecified) | 99% (active)
28 | C=CCN1Cc2c(O)cccc2C(c2ccc(O)c(O)c2)C1 (stereo unspecified) | 97% (active)
29 | Cc1cc(=O)c(-c2cccc(Oc3ccc(Cl)cc3)c2)c(C)[nH]1 | 96% (active)
30 | COc1ccc2c(NN=CC=Cc3ccccc3)ccnc2c1 | 100% (active)
31 | CCNc1cc(C(=O)N[C@@H](Cc2ccccc2)[C@H](O)CN[C@@H]2CCc3ccccc32)cc(N2CCCC2=O)c1 | 92% (active)
32 | CC(C)(C)Oc1ccc(C[C@@H]2NC3(C(=O)N(Cc4ccc(Cl)c(Cl)c4)c4ccccc43)C3C(=O)N(c4ccc(Br)cc4)C(=O)C32)cc1 (stereo partly specified) | 86% (active)
33 | CN(C)Cc1ccc(-c2cc3c(-c4ccc(CN(C)C)cc4)ccnc3[nH]2)cc1 | 100% (active)
34 | CNC(=O)c1c(NC(=O)c2cccs2)sc2c1CCCC2 | 94% (active)
35 | COc1ccccc1-c1nc2nc(N)nc(N)c2nc1-c1ccccc1OC | 84% (active)
36 | Cc1ccc(Cn2ncc(N3C[C@@H](C)N[C@@H](C)C3)c(Cl)c2=O)cc1NC(=O)Nc1ccc(-c2ccccc2)cc1 | 100% (active)
37 | COc1ccc(-c2c3c(=O)n(C)c(=O)n(C)c3c3nnc4ccccc4n23)cc1 | 96% (active)
38 | CCCCNCC(O)COc1ccccc1-c1ccc(N/N=C/c2cccc3ccccc23)nn1 (stereo unspecified) | 99% (active)
39 | O=C(NCc1ccc(Cl)cc1)c1ccc(CN2CCCN(Cc3cccc(O)c3)CC2)cc1 | 82% (active)
40 | N#Cc1cccc(C(O)CN(Cc2ccccc2)Cc2ccccc2)c1 (stereo unspecified) | 101% (active)
41 | CCCN(CCC)CC(O)COc1ccccc1C(=O)Nc1ccccc1 (stereo unspecified) | 92% (active)
42 | CCC(CC)CN1C(=O)C(c2ccccc2)(c2ccccc2)N=C1N | 97% (active)
43 | Fc1ccc2nc(-c3ccc(-c4ccc(CN5CCN(c6cnccn6)CC5)cc4)s3)[nH]c2c1 | 99% (active)
44 | Cc1[nH]c(C)c(-c2ccc(Cl)cc2Cl)c(=O)c1Br | 87% (active)
45 | CCCCCCCC1CC(CC(=O)Nc2ccnc3ccc(OC)cc23)CN1 (stereo unspecified) | 90% (active)
46 | CN1CCCN(Cc2ccc(-c3cccc(NC(=O)c4cccc(F)c4)c3)cc2)CC1 | 91% (active)

Row | Compound | growth inhibition
47 | COc1ccc2c(=O)c(I)c(C)[nH]c2c1 | 96% (active)
48 | CCN(CCCN1CCCCC1)c1cc(C)nc(Nc2ccc(Oc3ccccc3)cc2)n1 | 101% (active)
49 | O=C(NC1CCCC1)c1ccc(N2CCC(NCc3cc4cc(Cl)ccc4[nH]3)CC2)cc1 | 91% (active)
50 | Nc1ccc(Oc2ccc(Cc3cnc(N)nc3N)cc2)cc1 | 86% (active)
51 | COc1ccc(CCn2c(=N)c(C(=O)NCc3cccnc3)cc3c(=O)n4ccccc4nc32)cc1 | 98% (active)
52 | Cc1noc(C)c1-c1cccc(CNCc2cccc(-c3ccc(-c4nc5c(C)cccc5[nH]4)cc3)c2)c1 | 103% (active)
53 | Cc1sc2ncnc(Sc3nc4ccccc4[nH]3)c2c1C | 99% (active)
54 | Fc1cccc(COc2ccc(Nc3ncnc4sc(C#C[C@H]5CCCN5)cc34)cc2F)c1 | 98% (active)
55 | COc1cc2c(cc1OC)CN(CCCCNC(=O)c1ccc(NC(=O)c3cc(Cl)cc(Cl)c3)cc1)CC2 | 99% (active)
56 | COc1ccc(NC(=O)[C@H](CC(C)C)Nc2ccnc(Nc3ccccc3)n2)cc1 | 92% (active)
57 | c1ccc(Oc2ccc(Nc3nncc4ccccc34)cc2)cc1 | 86% (active)
58 | O=C(Nc1ccc2ccccc2c1)c1ccc(CN2CCC(Cc3ccccc3)CC2)cc1 | 95% (active)
59 | Cc1ccc2[nH]c(-c3ccc(/C=C/C(=O)NC4CCN(Cc5ccccc5)CC4)cc3)nc2c1C | 101% (active)
60 | Cc1cc(C(=O)Nc2ccc(OCc3ccccc3)cc2)on1 | 87% (active)
61 | CCN(CC)CCNc1ccc(Nc2ccnc3cc4ccccc4cc23)cc1 | 102% (active)
62 | O=C(NCCCCCN1CCCN(C(=O)Nc2ccc(F)c(C(F)(F)F)c2)CC1)[C@@H]1C[C@H]1c1ccc(Cl)c(Cl)c1 | 90% (active)
63 | Cc1cc(NN=Cc2ccccc2[N+](=O)[O-])c2ccccc2n1 | 100% (active)
64 | COc1cccc(CCc2cccc(CNC(C)=O)c2)c1 | 88% (active)
65 | CC(C)[C@H]1CC[C@H](C)C[C@@H]1OC(=O)N[C@@H](Cc1ccc(O)cc1)C(=O)NC1CCN(Cc2ccc(OCCCN(C)C)cc2)C1 (stereo partly specified) | 99% (active)
66 | CCNc1cc(C(=O)N[C@@H](Cc2ccccc2)[C@H](O)CNC(C)(C)Cc2cccc(OC)c2)cc(N2CCCC2=O)c1 | 99% (active)
